Test results: PMC5700166
Substitutions are numbered along the chain they refer to.

What was measured:
Assay in all cases: protein-binding microarray (PBM); PBM: ~300 nM protein, 6 mM HEPES pH 7.8, 80 mM KCl, 0.5 mM EDTA, 0.5 mM EGTA, 6% glycerol, 35 ng/ul poly-dIdC, 1% milk, 1 h, room temperature; Ap Aiptasia and Nv Nematostella (sea anemones) / Co Capsaspora / Aq Amphimedon (sponge) / Dm Drosophila / Hu human; RHD is the Rel homology domain; high values mean tight binding
Settings in all cases: dsDNA, one strand shown
GST-Ap-NF-kB RHD = molecular target: T1, GST-Ap-NF-kB RHD (Exaiptasia pallida (Aiptasia), UniProt A0A913YAJ5 2-422)
T1 sequence: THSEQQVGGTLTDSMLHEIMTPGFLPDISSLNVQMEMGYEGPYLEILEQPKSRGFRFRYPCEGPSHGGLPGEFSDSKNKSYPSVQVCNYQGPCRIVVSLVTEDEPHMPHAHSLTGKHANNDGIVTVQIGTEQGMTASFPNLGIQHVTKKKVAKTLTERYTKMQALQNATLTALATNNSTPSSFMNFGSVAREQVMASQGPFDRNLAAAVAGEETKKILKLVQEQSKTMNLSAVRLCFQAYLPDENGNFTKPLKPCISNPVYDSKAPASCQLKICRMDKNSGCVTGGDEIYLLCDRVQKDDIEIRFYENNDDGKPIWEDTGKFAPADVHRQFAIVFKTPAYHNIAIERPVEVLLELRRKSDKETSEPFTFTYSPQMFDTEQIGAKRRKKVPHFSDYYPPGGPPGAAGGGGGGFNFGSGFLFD

[1] = molecular target: T2, GST-Nv-NF-kB (Cys allele) (Nematostella vectensis, UniProt E5G601 2-411)
T2 sequence: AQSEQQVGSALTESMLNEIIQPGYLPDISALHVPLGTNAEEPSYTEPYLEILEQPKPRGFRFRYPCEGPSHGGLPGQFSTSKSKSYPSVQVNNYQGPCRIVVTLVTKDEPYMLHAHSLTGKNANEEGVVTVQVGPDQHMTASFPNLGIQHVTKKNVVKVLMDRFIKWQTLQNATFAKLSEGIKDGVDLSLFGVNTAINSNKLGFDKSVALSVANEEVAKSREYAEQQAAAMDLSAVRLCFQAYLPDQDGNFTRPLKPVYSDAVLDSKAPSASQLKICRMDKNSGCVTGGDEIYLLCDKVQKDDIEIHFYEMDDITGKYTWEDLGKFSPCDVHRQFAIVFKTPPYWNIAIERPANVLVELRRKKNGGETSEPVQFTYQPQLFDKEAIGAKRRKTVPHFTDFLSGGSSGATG

[2] = molecular target: T3, GST-Nv-NF-kB (Ser allele) (Nematostella vectensis, UniProt A7UNT2 2-411)
T3 sequence: T2 sequence with Q21R, C66S, S207N, E215Q, V217A, E225K, A268E, D399E

GST-Co-NF-kB = molecular target: T4, GST-Co-NF-kB (Capsaspora owczarzaki, UniProt F1ARL5 200-546)
T4 sequence: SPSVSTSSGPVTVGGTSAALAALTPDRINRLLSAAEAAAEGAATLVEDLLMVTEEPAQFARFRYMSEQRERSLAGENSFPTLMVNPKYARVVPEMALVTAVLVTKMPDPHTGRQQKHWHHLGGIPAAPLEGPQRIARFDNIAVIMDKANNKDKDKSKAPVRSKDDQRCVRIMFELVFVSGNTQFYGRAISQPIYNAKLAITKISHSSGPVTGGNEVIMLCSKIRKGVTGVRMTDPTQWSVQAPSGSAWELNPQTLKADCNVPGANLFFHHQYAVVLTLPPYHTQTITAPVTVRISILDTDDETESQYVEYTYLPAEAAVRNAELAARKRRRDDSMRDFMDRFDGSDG

GST-Dm-Relish = molecular target: T5, GST-Dm-Relish (Drosophila melanogaster, UniProt Q94527 99-473)
T5 sequence: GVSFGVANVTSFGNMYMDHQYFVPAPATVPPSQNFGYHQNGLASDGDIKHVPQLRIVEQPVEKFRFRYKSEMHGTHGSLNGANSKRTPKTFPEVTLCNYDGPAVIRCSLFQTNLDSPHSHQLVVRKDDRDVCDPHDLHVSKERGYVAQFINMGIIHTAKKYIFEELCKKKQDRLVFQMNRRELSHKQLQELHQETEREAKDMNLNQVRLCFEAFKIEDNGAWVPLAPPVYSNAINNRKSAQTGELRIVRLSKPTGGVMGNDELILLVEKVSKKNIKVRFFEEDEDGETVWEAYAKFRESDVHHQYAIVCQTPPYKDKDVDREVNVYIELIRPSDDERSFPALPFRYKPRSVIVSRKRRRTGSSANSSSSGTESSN

GST-Aq-NF-kB = molecular target: T6, GST-Aq-NF-kB (Amphimedon queenslandica, UniProt A9Y5G7 2-389)
T6 sequence: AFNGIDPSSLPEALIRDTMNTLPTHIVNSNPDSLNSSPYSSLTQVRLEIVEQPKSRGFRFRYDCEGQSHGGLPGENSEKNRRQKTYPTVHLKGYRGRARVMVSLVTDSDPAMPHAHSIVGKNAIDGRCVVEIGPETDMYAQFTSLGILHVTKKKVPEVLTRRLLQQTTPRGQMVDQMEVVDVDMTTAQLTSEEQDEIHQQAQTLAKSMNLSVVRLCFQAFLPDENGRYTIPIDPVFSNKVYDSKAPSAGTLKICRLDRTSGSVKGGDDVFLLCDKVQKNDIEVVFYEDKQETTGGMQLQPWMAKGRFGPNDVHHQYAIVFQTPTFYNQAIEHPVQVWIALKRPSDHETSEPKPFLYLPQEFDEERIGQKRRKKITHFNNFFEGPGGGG

GST-Hu-p50 = GST-Hu-p50 (Homo sapiens, UniProt P19838 7-356)
Chain of GST-Hu-p50 (P19838 7-356): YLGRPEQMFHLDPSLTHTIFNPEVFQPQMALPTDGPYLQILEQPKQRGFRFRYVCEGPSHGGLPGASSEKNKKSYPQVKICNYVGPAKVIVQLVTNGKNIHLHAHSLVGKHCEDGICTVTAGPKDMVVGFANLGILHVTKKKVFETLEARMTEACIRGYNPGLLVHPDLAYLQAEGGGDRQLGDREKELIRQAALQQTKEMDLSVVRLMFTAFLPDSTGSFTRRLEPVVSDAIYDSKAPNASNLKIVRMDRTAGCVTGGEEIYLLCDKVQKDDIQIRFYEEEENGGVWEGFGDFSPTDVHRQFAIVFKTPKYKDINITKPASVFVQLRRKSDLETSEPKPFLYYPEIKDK

Row | Sequence | binding signal (GST-Ap-NF-kB RHD) [z-score] | binding signal [1] [z-score] | binding signal [2] [z-score] | binding signal (GST-Co-NF-kB) [z-score] | binding signal (GST-Dm-Relish) [z-score] | binding signal (GST-Aq-NF-kB) [z-score] | binding signal (GST-Hu-p50) [z-score]
1 | CCGATTAACATCAAACTTCCCCGTGATGTTAATCGGGTCTTGATTCGCTTGACGCTGCTG | 6.81 | 8.41 | 8.97 | 8.65 | 7.92 | 7.04 | 6.45
2 | CCGATTAACATCAGGATAGCCCCTGATGTTAATCGGGTCTTGATTCGCTTGACGCTGCTG | 4 | 4.29 | 2.73 | – | 2.38 | 5.49 | 3.65
3 | CCGATTAACATCAGGGACATACCTGATGTTAATCGGGTCTTGATTCGCTTGACGCTGCTG | 2.52 | 3.64 | 1.01 | – | 3.64 | 5.64 | 2.14
4 | CCGATTAACATCAGAGTTCCCCCTGATGTTAATCGGGTCTTGATTCGCTTGACGCTGCTG | 7.64 | 7.87 | 8.12 | 8.96 | 7 | 6.05 | 6.39
5 | CCGATTAACATCAGGGAGTCACCTGATGTTAATCGGGTCTTGATTCGCTTGACGCTGCTG | 3.25 | 1.16 | 1.39 | – | 8.86 | 3.63 | 1.96
6 | CCGATTAACATCAGGGATTTCACTGATGTTAATCGGGTCTTGATTCGCTTGACGCTGCTG | 2.71 | 2.33 | 1.49 | – | 6.3 | 4.19 | 2.38
7 | CCGATTAACATCAGGACATCCCCTGATGTTAATCGGGTCTTGATTCGCTTGACGCTGCTG | 6.25 | 7.54 | 5.99 | 1.88 | 8.74 | 7.75 | 5.89
8 | CCGATTAACATCAGGGACTTCTATGATGTTAATCGGGTCTTGATTCGCTTGACGCTGCTG | 5.47 | 6.35 | 7.05 | – | 3.93 | 5.24 | 5.28
9 | CCGATTAACATCAGGGGAAAGAATGATGTTAATCGGGTCTTGATTCGCTTGACGCTGCTG | 4.95 | 6.07 | 8.18 | 8.25 | 3.01 | 4.87 | 5.05
10 | CCGATTAACATCAAGGGGGAAATTGATGTTAATCGGGTCTTGATTCGCTTGACGCTGCTG | 7.69 | 8.6 | 10.5 | 8.86 | 5.87 | 7.06 | 7.51
11 | CCGATTAACATCACGAAAGTCCCTGATGTTAATCGGGTCTTGATTCGCTTGACGCTGCTG | 6.26 | 6.77 | 7.54 | – | 5.86 | 5.78 | 5.45
12 | CCGATTAACATCAGGGGCTTTACTGATGTTAATCGGGTCTTGATTCGCTTGACGCTGCTG | 4.24 | 5.11 | 3.48 | – | 7.41 | 5.73 | 4.83
13 | CCGATTAACATCAGAAAGTCCCATGATGTTAATCGGGTCTTGATTCGCTTGACGCTGCTG | 5.73 | 7.09 | 6.43 | – | 6.06 | 5.57 | 4.63
